About 83,000 compounds went through this panel and 20% of them were active in at least one assay; those are over-represented in the sample as a whole.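 How to read the values: 0–100, growth inhibition (40 = 60% inhibited); 0, no net growth; -100 to 0, cell death (-40 = 40% of starting cells died; -100 = all dead).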 Unmarked numbers belong to inactive results. Calls of active or inactive are those of the source. How the source made its calls: active means growth percent below 10; inactive means the rest.

These results are taken from PubChem BioAssay (NCI).

Holding throughout (assay): NCI-60 one-dose screen, 48 h (100 = growth as untreated, 0 = no growth, -100 = all killed)
Common to all, as to conditions: 10 µM

The subject of assay [1] is T-47D breast.
Assay [2] relates to BT-549 breast.
Assay [3] relates to MDA-MB-435 melanoma.
Assay [4] deals with SW-620 colon.
Assay [5] relates to MCF7 breast.
Assay [6] concerns HCT-116 colon.
For assay [7], the system named is HCC-2998 colon.
Assay [8] concerns KM12 colon.
For assay [9], the system named is MDA-MB-468 breast.

As for `O=C(Nc1ccc(I)cc1)Nc1nc2ccc([N+](=O)[O-])cc2s1`, the growth in [1] was -85.9% (active); in assay [2], -99.6% (active); in [3] it was -96.1% (active); in [4], -80.4% (active); in assay [5] it was -93.6% (active); in assay [6] it was -100% (active). The figures for the growth in assay [7], in assay [8] and in assay [9] were -95.6% (active), -93.3% (active) and -97.2% (active), respectively.

As to `Cc1ccc(-c2nc3ccc(C(=O)N=Nc4c(O)[nH]c5ccc(Br)cc45)cc3[nH]2)cc1`, the growth in assay [1] was 84.7%; in assay [2], 138%; in assay [3], 57.9%; in [4], 7.03% (active); in assay [5], 21.7%; in [6] it was 26.3%. Moreover, the growth in [7] was 20.5%; in assay [8], 32.6%; in [9] it was 62.5%.

Turning to `CCN1CCN(c2ccc(NC(=O)Nc3ccc(-c4cc(C(=O)NC(C)C)c5ncccc5n4)cc3)cc2C(F)(F)F)CC1`, the growth was -66.5% (active) in assay [1]; -82.1% (active) in [2]; -92.9% (active) in [3]; -69.8% (active) in assay [4]; -89.9% (active) in assay [5]; -94% (active) in assay [6]. The values for the growth in assay [7], in assay [8] and in assay [9] were -98.2% (active), -83.7% (active) and -91.1% (active), respectively.

`O=C(c1ccc([N+](=O)[O-])c([N+](=O)[O-])c1O)n1[nH]c(=O)c2ccccc2c1=O`: the growth was 49.8% in assay [1]; 51.2% in [2]; 53.7% in assay [3]; 35.7% in [4]; 30.5% in assay [5]; 30.1% in [6]. In addition, the growth was 106% in assay [7], 72.3% in assay [8] and 0.114% (active) in [9].

With `Cc1nc(Nc2nc(C)c3ccc(OCCN4CCOCC4)cc3n2)[nH]c(=O)c1C`, the growth in assay [1] is -10.5% (active); in assay [2] it was -74.2% (active); in [3], -50.8% (active); in [4], 8.56% (active); in assay [5], 0.281% (active); in assay [6], 6.7% (active). Also, the results for the growth in assay [7], in [8] and in assay [9] were -72.8% (active), 6.49% (active) and -72.8% (active), respectively.

`COc1cc(C2CC(c3ccccc3)=Nc3c(N)nc(N)nc3N2)ccc1Oc1nc(Nc2ccc(F)cc2)nc(N(C)C)n1` (stereo unspecified): the growth in assay [1] is 54.4%; in [2], 45%; in assay [3] it was 15.4%; in [4] it was 44.6%; in [5] it was 2.04% (active); in assay [6], 3.43% (active). The growth in assay [7] was 47.7%; in assay [8] it was 31.6%; in assay [9], 1.47% (active).

Regarding `C=C(C)[C@@H]1CC[C@]2(C)[C@H](CC=C3[C@@H]4CC(C)(C)CC[C@]4(C(=O)N4CCOCC4)CC[C@]32C)[C@@]1(C)CCCN`, the growth in assay [1] was -88.1% (active); in assay [2], -85.3% (active); in [3] it was -99.5% (active); in assay [4] it was -65.1% (active); in [5] it was -70.7% (active); in [6], -54.2% (active). In addition, the figures for the growth in [7], in assay [8] and in assay [9] were -81.1% (active), -82.3% (active) and -96% (active), respectively.

On to `O=C(NO)c1ccc(CNC(=O)[C@H]2Cc3c([nH]c4ccccc34)[C@H](c3ccc(Cl)cc3)N2)cc1`, for which the growth in assay [1] was -2.39% (active); in assay [2] it was 26.9%; in [3] it was 4.26% (active); in assay [4] it was -51.6% (active); in assay [5], 3% (active); in [6], 1.03% (active). The growth in [7] is -53.2% (active); in assay [8], 19.6%; in assay [9], -33.5% (active).

For `COc1ccccc1[C@H]1C(C(=O)c2ccc(O)cc2)C2(N[C@@H]1c1ccccc1)C(=O)Nc1ccc(Br)cc12` (stereo partly specified), the growth in assay [1] was 45.8%; in assay [2] it was 54%; in assay [3], 14.2%; in [4], 13.6%; in assay [5] it was 3.19% (active); in assay [6] it was 39.6%. Moreover, the growth in assay [7] was -38.6% (active); in assay [8], 14.3%; in assay [9] it was -42.9% (active).

As for `Cc1ccc(/C=C/C(=O)c2ccc(NC(=O)CSc3nnc(-c4c[nH]c5ccccc45)n3-c3ccccc3)cc2)cc1`, the growth was 54.2% in assay [1]; 95.7% in [2]; 72.8% in assay [3]; 90.1% in assay [4]; 8.55% (active) in assay [5]; -40.2% (active) in [6]. Also, the figures for the growth in assay [7], in [8] and in [9] were 83.8%, 78.7% and 85.7%, respectively.

Take `O=C(NO)c1ccc(CN2CCN(c3nc(-c4ccccc4)c4ccccc4n3)CC2)cc1`: the growth is 8.88% (active) in assay [1]; 35.8% in assay [2]; 27.8% in assay [3]; 15.6% in assay [4]; 9.79% (active) in assay [5]; 18.9% in [6]. Moreover, the growth in assay [7] was 12.6%; in [8], 18.7%; in assay [9] it was -14.2% (active).

On to `Nc1nc2c(F)c(F)c(F)c(F)c2s1`, for which the growth was 91.3% in assay [1]; 105% in assay [2]; 101% in assay [3]; 106% in [4]; 93.7% in assay [5]; 113% in assay [6]. Also, the growth is 116% in assay [7], 99.9% in assay [8] and 97.9% in assay [9].

With `C/C(=N\N=C\c1ccc(N(C)C)cc1)c1ccc2c(c1)Nc1ccccc1S2`, the growth in assay [1] was 44.6%; in [2], 58.2%; in [3] it was 51.1%; in [4], 35.3%; in assay [5], 35.8%; in assay [6] it was 31.4%. In addition, the values for the growth in [7], in assay [8] and in assay [9] were 54.4%, 60.9% and 8.43% (active), respectively.

`C=C1CCC2C3(C)COC(c4c(F)cccc4F)OC3CCC2(C)C1CC(O)C1=CCOC1=O` (stereo unspecified): the growth in assay [1] was 47.6%; in assay [2] it was -9.18% (active); in [3], 40%; in assay [4] it was 3.41% (active); in assay [5], 19%; in assay [6], -31.2% (active). Also, the growth in assay [7] is 52.1%; in [8] it was 54.3%; in assay [9] it was 66.1%.
